Test results reported in the supplement of paper PMC6897291.

System: U-2932
Assay: growth inhibition by drug alone (1 - RLU/untreated control) (fraction); higher = stronger inhibition
Settings: 177Lu-lilotomab satetraxetan 0 ug/ml
Experimental: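 U-2932 ABC-DLBCL cells were pretreated or not for 18 h with 1 ug/ml 177Lu-lilotomab satetraxetan (600 MBq/mg), washed and seeded (3000 cells/well) on 384-well plates pre-printed with the Selleck Cambridge Cancer Compound library. Viability was read by RealTime-Glo luminescence on days 3-6 after seeding. Effect = 1 - RLU/mean RLU of the 48 untreated no-drug control wells per plate; Bliss score = (M-E)/(1-Fa), with E the expected Bliss-additive effect.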

SMILES: CCC[C@H](NC(=O)/C(C#N)=C/c1cccc(Br)n1)c1ccccc1
- growth inhibition by drug alone (10 nM, time (day): 3): 0.109
- growth inhibition by drug alone (10 nM, time (day): 4): 0.0652
- growth inhibition by drug alone (10 nM, time (day): 5): -0.0661
- growth inhibition by drug alone (10 nM, time (day): 6): -0.128
- growth inhibition by drug alone (1000 nM, time (day): 3): 0.0251
- growth inhibition by drug alone (1000 nM, time (day): 4): 0.0639
- growth inhibition by drug alone (1000 nM, time (day): 5): -0.0194
- growth inhibition by drug alone (1000 nM, time (day): 6): -0.182

SMILES: Cc1nc(N)sc1-c1ccnc(Nc2ccc(N3CCOCC3)cc2)n1
- growth inhibition by drug alone (10 nM, time (day): 3): 0.00864
- growth inhibition by drug alone (10 nM, time (day): 4): -0.0087
- growth inhibition by drug alone (10 nM, time (day): 5): -0.0373
- growth inhibition by drug alone (10 nM, time (day): 6): -0.101
- growth inhibition by drug alone (1000 nM, time (day): 3): 0.0735
- growth inhibition by drug alone (1000 nM, time (day): 4): 0.00717
- growth inhibition by drug alone (1000 nM, time (day): 5): 0.0172
- growth inhibition by drug alone (1000 nM, time (day): 6): 0.253

SMILES: O=C1[C@H](CC[C@H](O)c2ccc(F)cc2)[C@@H](c2ccc(O)cc2)N1c1ccc(F)cc1 [Ezetimibe (Zetia)]
- growth inhibition by drug alone (10 nM, time (day): 3): 0.207
- growth inhibition by drug alone (10 nM, time (day): 4): 0.167
- growth inhibition by drug alone (10 nM, time (day): 5): 0.0126
- growth inhibition by drug alone (10 nM, time (day): 6): -0.0222
- growth inhibition by drug alone (1000 nM, time (day): 3): 0.1
- growth inhibition by drug alone (1000 nM, time (day): 4): 0.113
- growth inhibition by drug alone (1000 nM, time (day): 5): 0.0388
- growth inhibition by drug alone (1000 nM, time (day): 6): -0.0102

SMILES: CCOc1cc2ncc(C#N)c(Nc3ccc(F)c(Cl)c3)c2cc1NC(=O)/C=C/CN(C)C [Pelitinib (EKB-569)]
- growth inhibition by drug alone (10 nM, time (day): 3): -0.0434
- growth inhibition by drug alone (10 nM, time (day): 4): -0.0318
- growth inhibition by drug alone (10 nM, time (day): 5): -0.0741
- growth inhibition by drug alone (10 nM, time (day): 6): -0.211
- growth inhibition by drug alone (1000 nM, time (day): 3): 0.227
- growth inhibition by drug alone (1000 nM, time (day): 4): 0.204
- growth inhibition by drug alone (1000 nM, time (day): 5): 0.154
- growth inhibition by drug alone (1000 nM, time (day): 6): 0.148

SMILES: Cc1ccc(-c2csc3ncnc(SCCC(=O)O)c23)cc1
- growth inhibition by drug alone (10 nM, time (day): 3): 0.0174
- growth inhibition by drug alone (10 nM, time (day): 4): -0.014
- growth inhibition by drug alone (10 nM, time (day): 5): -0.0343
- growth inhibition by drug alone (10 nM, time (day): 6): -0.0333
- growth inhibition by drug alone (1000 nM, time (day): 3): -0.00216
- growth inhibition by drug alone (1000 nM, time (day): 4): -0.0356
- growth inhibition by drug alone (1000 nM, time (day): 5): -0.0409
- growth inhibition by drug alone (1000 nM, time (day): 6): 0.0278
